LANA-H2A inh: blocks KSHV LANA binding to histone H2A/H2B. Q9QR71. cell-free LANA-H2A/H2B peptide, fluorescence polarization. inhibition, % (no concentration beside the values). hit rate 0.6% among 320,000; in the data active means inhibition mostly above about 10%, no sharp cut-off; inactive means mostly below about 6.7%
ABHD5-PLIN5 inh: blocks binding of human ABHD5 to perilipin-5. inhibition, % at 4 µM. Split G. princeps luciferase complementation, luminescence, 4 h. AID 602281. Q00G26+Q8WTS1. hit rate 0.78% among 360,000;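 active means inhibition above the mean inhibition across every tested compound plus 3 SD, cut at about 22% in these data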;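 further: 0% = DMSO only wells and the 100% control is not disclosed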
rCAG RNA binder: molecules binding r(CAG) RNA repeats | r(CAG) RNA repeat, TO-PRO-1 dye displacement fluorescence | inhibition, % at 3 µM | hit rate 1.3% among 370,000;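 active means inhibition above the plate cutoff, the mean of all test compounds on that plate plus 3 SD, cut at about 35% in these data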;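 further: 0% = DMSO alone and 100% = 100 µM mitoxantrone as full dye displacement; higher means more dye released from RNA so lower well fluorescence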
ALR H2O2 inh: blocks human ALR sulfhydryl oxidase activity. P55789. purified ALR, DTT oxidation, H2O2 HRP-luminol luminescence. inhibition, % (test concentration not listed). hit rate 3.8% among 290,000;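 active means mean replicate inhibition above about 79%, with every replicate also reaching it, limit read from the data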
Rtt109 HAT inh: C. albicans Rtt109 histone acetyltransferase inhibition; Q5AAJ8; purified Rtt109/Vps75, ThioGlo CoA-SH fluorescence, 4 h; inhibition, % at 34.9 µM; hit rate 0.16% among 330,000;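 active means inhibition of at least 50% in every replicate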
PRMT1 FP inh: inhibitors of human PRMT1. hit rate 1.3% among 370,000. recombinant PRMT1, activity-based probe fluorescence polarization. AID 652257. inhibition, % at 2.79 µM;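 active means inhibition above about 21% made by adding two undisclosed values, limit read from the data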
The depositor's hits bear a star; ? = inconclusive; / = not tested or not shown. In the library only some 5.9% were active in any assay of this set; here they are far more common.

SMILES | LANA-H2A inh | ABHD5-PLIN5 inh | rCAG RNA binder | ALR H2O2 inh | Rtt109 HAT inh | PRMT1 FP inh
Cn1c(-c2ccc(N)cc2)nc2ccccc21 | -1 | 2 | 3 | 37 | -2 | -3
CCn1ncc(/C=N\NC(=O)COc2ccccc2)c1C | 2 | 3 | -1 | 96* | -1 | 1
Cc1oc(-c2ccccc2)nc1CS(=O)CC(=O)N1CCc2ccccc2C1 (stereo not drawn) | 5 | 0 | -2 | 99* | -3 | 21
COc1ccccc1CNc1ccc(C(=O)O)cc1 | 3 | -4 | -1 | -5 | -1 | -1
O=C(O)c1ccc(CSc2nc3ccc(NC(=O)c4ccccc4C(=O)O)cc3s2)cc1 | -4 | 4 | 8 | 99* | 2 | 1
Cc1nc(SCC(=O)N2CCC(Cc3ccccc3)CC2)[nH]c(=O)c1C | 1 | -3 | -1 | -2 | -1 | -4
COC(=O)C1=C(C)NC(C)=C(C(=O)OC)C1C1CC=CCC1 (stereo not drawn) | 8.1* | 3 | -5 | / | 4 | 0
Cc1ccc(-c2nc(CS(=O)CC(=O)NC(C)CCc3ccccc3)c(C)o2)cc1 (stereo not drawn) | 0 | 5 | -4 | 93* | -7 | 4
O=C(CSc1ccccc1)N1CCN(c2ccccn2)CC1 | -4 | -5 | -1 | / | -3 | -2
Cc1ccc2c(C)cc[n+](CCCS(=O)(=O)[O-])c2c1 | 0 | 4 | 0 | -44 | 1 | -2
CCOC(=O)N1CCN(C(=O)c2ccc(CS(=O)Cc3ccccc3Cl)o2)CC1 (stereo not drawn) | 1 | -1 | -3 | ? | 6 | -2
CN(CCc1ccccn1)C(=O)[C@@H](Cc1ccccc1)NC(=O)[C@H]1O[C@@H](n2ccc(=O)[nH]c2=O)[C@H](O)[C@@H]1O | / | / | 2 | / | / | 2
COc1cccc(N2CCN(C(=O)CCC(=O)N3CCOc4ccc(C)cc43)CC2)c1 | -2 | -7 | 1 | 89* | -3 | 1
Cc1ccc(C(=O)NCC(=O)OC(C)C(=O)Nc2ccc(N(C)C)cc2)s1 (stereo not drawn) | 8 | 0 | -4 | 99* | -2 | 0
CN1CCCN(C(=O)C2CCN(c3ncnc4c3sc3cccc(F)c34)CC2)CC1 | / | / | 8 | / | / | 3
C[C@H](NC(=O)OC(C)(C)C)c1nnc(SCC(=O)Nc2cccc(Cl)c2)o1 | 2 | -1 | 4 | 96* | -5 | -3
NC(=O)c1cccc(-c2coc3c(C(=O)NCc4ccccc4)cccc23)c1 | / | 4 | 3 | / | / | 6
COc1ccc(NC(=O)Nc2ccc(OC)cc2)cc1 | -2 | -1 | 0 | -7 | -1 | -3
CC(=O)c1cccc(OCC(=O)N(C)CC(=O)NCc2ccco2)c1 | -9 | 10 | 26 | -8 | -3 | 9
CCc1nc2ccc(C(=O)N(C)CCCN(C)C)cn2c1N(C=O)CCC(C)C | / | -4 | -2 | / | / | -2
O=C(N[C@@H](Cc1c[nH]c2ccccc12)C(=O)O)C1CCN(S(=O)(=O)c2cccs2)CC1 | 5 | 7 | 12 | / | -7 | -4
Cc1c(N=Cc2ccccn2)c(=O)n(-c2ccccc2)n1C | 2 | -2 | -3 | 98* | 3 | 2
CCOC(=O)c1cc2sc(C)cc2n1CC(=O)N1CCN(C(=O)c2ccco2)CC1 | 0 | 4 | -1 | 99* | -8 | 4
CC(C)(C)c1ccc(Cn2c(=O)cnc3ccccc32)cc1 | 17* | -2 | -2 | / | -8 | -1
Nc1nc2c(ncn2[C@@H]2O[C@H](C(=O)NCCCN3CCCC3=O)[C@@H](O)[C@H]2O)c(=O)[nH]1 | / | / | 1 | / | / | 7
SMILES | LANA-H2A inh | ABHD5-PLIN5 inh | rCAG RNA binder | ALR H2O2 inh | Rtt109 HAT inh | PRMT1 FP inh
N#Cc1cc(C(=O)c2ccccc2O)cn(-c2nccs2)c1=O | -5 | 5 | -38 | 97* | 10 | 19
O=C(Nc1cccc(F)c1)/C(=C\c1ccco1)NC(=O)c1cccs1 | 0 | 1 | 16 | / | 2 | 23*
CCCNC(=O)C(=O)N/N=C/c1cccs1 | -4 | 0 | -1 | -3 | -4 | -1
COc1cc(OC)cc(C(=O)NNc2nc3cc4c(cc3s2)OCO4)c1 | 3 | -11 | 10 | ? | -5 | 18
CCOC(=O)Cc1csc(NC(=O)CSc2nnc(-c3ccc(NS(=O)(=O)CC)cc3)o2)n1 | 2 | 0 | 14 | 98* | -3 | -2
CCn1c(-c2ccc(Cl)cc2)n[nH]c1=S | 0 | -9 | 0 | 98* | -20 | -1

Screening data: PubChem BioAssay, several laboratories
